PubChem BioAssay (NCI)
About 83,000 compounds went through this panel and 20% of them were active in at least one assay; those are over-represented in the sample as a whole.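 Assay: single dose, 48 h. Readout: percent growth (0 = no net growth; negative = cell death). Active: <10.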 Unmarked numbers belong to inactive results. Calls of active or inactive are those of the source.

test system: HL-60(TB) leukemia; assay: NCI-60 one-dose screen, 48 h (100 = growth as untreated, 0 = no growth, -100 = all killed); conditions: 10 µM unless noted

| SMILES | growth |
| --- | --- |
| CN(C)c1ccc(/C=C\N=Nc2ccc(Br)cc2)cc1 | 16.6% |
| CCOC(=O)C1=C(N)Oc2c(sc3c(C)cccc23)C1c1ccc(Cl)cc1 (stereo unspecified) | 1.5% (active) |
| CSc1nc2sc3cccc(Cl)c3n2c(=N)c1C#N | 91.8% |
| CSC[C@H](NC(=O)COc1cccc2cnccc12)C(=O)NC(Cc1ccccc1)C(O)C(=O)N1CSC[C@H]1C(=O)NC(C)(C)C (stereo partly specified) | 140% |
| O=C(Nc1ccc(N2CCNCC2)cc1)c1[nH]ncc1Nc1cc(Oc2ccccc2)ncn1 | -49.6% (active) |
| CCCCCC(CCCCC)C(=O)O | 90.4% |
